Measurements published in PubChem BioAssay (NCATS).
Inconclusive results are not listed. The source made the active and inactive calls. Unless noted, calls come from the whole dose curve; as a rule, active = well fitted curve in either direction with a large enough effect (not every such curve was filed as active); inconclusive = small, poorly fitted or top-dose-only effect, or another doubt; inactive = flat fitted curve, though single readings scatter.

What was measured:
[1] = AP1 Signaling Pathway (AID 357); conditions: ME-180 AP-1-bla reporter, EGF-induced, beta-lactamase ratio, 5 h; at 17.2 µM (top of the series) unless noted;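 note: ME-180 reporter cells stimulated with EGF at its EC50 level; % is set by controls: 0 for no effect and ±100 for the full control effect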
In short: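 Read-out was the 460nm/530nm emission ratio (excitation 405nm) after CCF4 loading for 2.5 hours at room temperature. Cells carried an AP-1-driven beta-lactamase reporter, were stimulated with EC50 EGF plus compound for 5 hours, and AC50 values came from titrations.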

[2] = NFAT Signaling Pathway (AID 444); conditions: Jurkat NFAT-bla M1, carbachol, beta-lactamase ratio, 5 h; at 17.2 µM (top of the series) unless noted;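 note: carbachol stimulus at about its EC50 of 1 µM final; % is set by controls: 0 for no effect and ±100 for the full control effect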
In short: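 Read-out: CCF4 FRET ratio (460 nm/530 nm) after 1 h RT dye loading, used for %activity and AC50 from titration series. Cells: Jurkat NFAT-β-lactamase/M1 line, treated with compound plus 1 uM carbachol for 5 h, 37 °C.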

[3] = Stat Signaling Pathway (AID 446); conditions: ME-180 SIE beta-lactamase reporter, IL-6 stimulated, 5 h; at 17.2 µM (top of the series) unless noted;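 note: ME-180 cervical cancer cells given 40 pM IL-6 alongside compound; SIE-controlled beta-lactamase reporter measured as 460/530 nm FRET emission ratio; % is set by controls: 0 for no effect and ±100 for the full control effect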
In short: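 Reporter line: ME-180 cervical carcinoma, SIE-beta-lactamase. Treatment: compound with 40 pM IL-6, 5 hrs, 37 C, in low-serum OPTI-MEM with 10 mM HEPES pH 7.3. Detection: 460/530 nm fluorescence.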

[4] = molecular target: Glucocorticoid receptor (Homo sapiens) (UniProt P04150); experiment: GR-GFP Redistribution (AID 450;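 active = compounds whose dose series gives a full or clear partial fitted curve of increased nuclear translocation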; note: potency is the fitted concentration of half-maximal effect)
[5] = qHTS Assay for Identification of Small Molecule Agonists for Hypoxia Response Element Signaling Pathway (AID 914; active = well fitted activation curve with a large enough effect in the signal ratio, with a control signal flat, not every such curve was filed as active; the % refers to the signal ratio; note: % of control where 0% means no effect); conditions: ME-180 (cervical carcinoma) HRE-bla reporter, beta-lactamase ratio, CoCl2, 17 h; activation: hits give high values
In short: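 qHTS titration; ME-180 HRE-bla cells; EC50 CoCl2 co-treatment, 17 h at 37 degrees Celsius; CCF4 dye, ex 405nm, em 460nm and 530nm; %Activity from ratio; AC50.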

[6] = molecular target: Mitogen-activated protein kinase 10 (Mus musculus) (UniProt Q61831); experiment: JNK3 AlphaScreen Assay (AID 530);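 note: kinase came from lysate of stimulated human HepG2 cells; signal reports phosphorylation of biotinylated GST-cJun 1-79 at Ser73 with 10 µM ATP; % is set by controls: 0 for no effect and ±100 for the full control effect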
In short: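 Room-temperature AlphaScreen kinase assay; pre-activated HepG2 lysate as JNK3 source, biotin-GST-cJun(1-79) substrate, 10 uM ATP, compound 15 min preincubation.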

[7] = molecular target: 3',5'-cyclic-AMP phosphodiesterase 4B (Homo sapiens) (UniProt Q07343); experiment: qHTS Assay for Inhibitors of PDE-IV (AID 607; active = well fitted activation curve with a large enough effect in the main read-out, with a control signal flat, not every such curve was filed as active; note: % of control where 0% means no effect)
In short: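 Cell-based read-out of cAMP via a modified cyclic nucleotide-gated channel and membrane potential dye (535/590 nm) in HEK293 cells expressing PDE4 endogenously. Compounds tested up to 22.9 uM final; 100 uM RO 20-1724 reference.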

[8] = molecular target: Glucocorticoid receptor (Homo sapiens) (UniProt P04150); experiment: GR-EFC Redistribution (AID 451; calls by dose curve; note: potency is the fitted concentration of half-maximal effect); conditions: CHO-K1 GR-EFC translocation, beta-gal luminescence, 2 h
In short: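 Translocation of GR-ED fusion to nuclear EA restores b-gal, read by luminescence after 1 h room-temperature detection. Engineered CHO-K1 biosensor cells, 1,000/well, exposed 2 h at 37 C to titrations up to 46 uM final.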

[9] = qHTS Assay for Identification of Small Molecule Agonists for Thrombopoietin (TPO) Signaling Pathway (AID 917; active = well fitted curve in the direction sought with a large enough effect; an effect the other way counts as inactive or inconclusive; note: % is set by controls: 0 for no effect and ±100 for the full control effect)
In short: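 Murine Ba/F3 cells stably expressing human TPO receptor and a Glycoprotein IIb promoter–luciferase reporter were IL-3-starved overnight, then treated with compounds plus TPO (26 pM final, its EC50) for 24 hrs at 37 C; luminescence was read.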

[10] = molecular target: Pyruvate kinase (Leishmania mexicana) (UniProt Q27686); experiment: qHTS Validation Assay for Inhibitors of Leishmania Mexicana Pyruvate Kinase (AID 945; active = well fitted curve in the direction sought with a large enough effect; an effect the other way counts as inactive or inconclusive;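 note: 0% = DMSO only neutral control wells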)
In short: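 Read-out: luminescence from PKLight stop/detection reagent, data normalized to DMSO. Reaction: 0.2 nM E451W LmPYK, 0.5 mM PEP, 0.1 mM ADP, pH 7.2, 1 h room temperature.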

[11] = molecular target: Pyruvate kinase PKM (Homo sapiens) (UniProt P14618); experiment: qHTS Assay for Activators of Human Muscle Pyruvate Kinase (AID 954; active = well fitted curve in the direction sought with a large enough effect, not every such curve was filed as active;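 note: 0% = uninhibited enzyme and -100% = no enzyme or full thiadiazolimine inhibition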)
In short: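 Human PKM2 activity is measured as ATP generation, detected by luciferase-coupled luminescence. The enzyme (0.1 nM) acts on 0.5 mM PEP and 0.1 mM ADP for 1 h at ambient temperature; data are normalized to uninhibited and full-inhibition wells.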

[12] = molecular target: Alpha-galactosidase A (Homo sapiens) (UniProt P06280); experiment: Counterscreen for Glucocerebrosidase Inhibitors: qHTS Assay for Human alpha-Galactosidase at pH 4.5 (AID 992; active = well fitted curve in the direction sought with a large enough effect; an effect the other way counts as inactive or inconclusive; note: 0% is about no effect)
In short: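 Quantitative HTS: compounds tested from 0.7 nM up to 77 uM against 2 nM enzyme with 80 uM 4-MU alpha-D-galactopyranoside. The 20 min room-temperature reaction is stopped with 1M NaOH/1M glycine, pH 10.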

[13] = molecular target: Glucocorticoid receptor (Homo sapiens) (UniProt P04150); experiment: qHTS assay for small molecule agonists of glucocorticoid receptor signaling (AID 588532; active = well fitted curve in the direction sought with a large enough effect in the signal ratio, with a control signal flat; the % refers to the signal ratio;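 note: 100% = dexamethasone at 0.1 µM and 0% = DMSO only wells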); conditions: HeLa MMTV-bla, beta-lactamase ratio, agonist, 18 h; hits give high values; percent of dexamethasone control, DMSO zero
In short: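 Using MMTV-bla HeLa cells in medium with 1% stripped FBS and 25 mM HEPES, compounds were titrated and incubated overnight-length (18 h). Beta-lactamase cleavage of CCF4 was quantified by dual-emission fluorescence.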

[14] = molecular target: Glucocorticoid receptor (Homo sapiens) (UniProt P04150); experiment: qHTS assay for small molecule antagonists of glucocorticoid receptor signaling (AID 588533; active = well fitted inhibition curve with a large enough effect in the signal ratio, with a control signal flat, not every such curve was filed as active; the % refers to the signal ratio)
In short: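 Antagonist-mode qHTS: compound titrations added to GRE-bla HeLa cells, then dexamethasone 2 nM final; 18 h, 37 C. CCF4 FRET fluorescence normalized to dexamethasone and DMSO; IC50 from Hill fit.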

[15] = molecular target: Peroxisome proliferator-activated receptor gamma (Homo sapiens) (UniProt P37231); experiment: qHTS assay for small molecule antagonists of peroxisome proliferator-activated receptor gamma signaling (AID 588537; active = well fitted inhibition curve with a large enough effect in the signal ratio, with a control signal flat, not every such curve was filed as active; the % refers to the signal ratio;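 note: reporter cells co-stimulated with 50 nM rosiglitazone agonist during compound treatment; % of control where 0% means no effect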)
In short: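 Inhibitors of agonist-stimulated UAS-bla reporter activity were sought in HEK293 cells; rosiglitazone (50 nM) defined full signal and DMSO baseline. Curves fitted to Hill model gave IC50 and efficacy.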

[16] = qHTS assay for small molecule agonists of the antioxidant response element (ARE) signaling pathway (AID 651741; active = well fitted activation curve with a large enough effect in the signal ratio; the % refers to the signal ratio; note: potency is the fitted concentration of half-maximal effect)
In short: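 Seeding 2,000 ARE-bla HepG2 cells per well preceded a 5 h incubation at 37 C/5% CO2 and a 16 h compound exposure at 37 C. Beta-lactamase reporter activity was then quantified by fluorescence after 2 h with LiveBLAzer B/G FRET substrate.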

[17] = molecular target: Peroxisome proliferator-activated receptor alpha (Homo sapiens) (UniProt Q07869); experiment: qHTS assay for small molecule agonists of the peroxisome proliferator-activated receptor alpha (PPARalpha) signaling pathway (AID 651778; active = well fitted curve in the direction sought with a large enough effect; an effect the other way counts as inactive or inconclusive; note: % of control where 0% means no effect); conditions: PathHunter PPARalpha complementation, chemiluminescence, 6 h; max response: hits give high values
In short: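 Chemiluminescence from complemented enzyme reported PPARalpha activation in cells after 6 hr of compound treatment at 37 C. The detection reagent was incubated for 60 min at room temperature, and compounds were scored as agonists.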

[18] = qHTS assay for cell viability of HEK293 cells (AID 743288; active = well fitted curve in the direction sought with a large enough effect; an effect the other way counts as inactive or inconclusive; note: % is set by controls: 0 for no effect and ±100 for the full control effect; nearly all actives have a fitted effect of over 50% in size); conditions: ATP luminescence (CellTiter-Glo), 18 h; max response: hits give low values
In short: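 Parental HEK293 cells were seeded at 2,000 cells/well, rested at least 5 h at 37 C, then exposed to compounds in DMSO for 18 h at 37 C. Viability was read as ATP-dependent luciferase luminescence after 30 min at room temperature.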

[19] = molecular target: Nuclear receptor subfamily 1 group I member 2 (Rattus norvegicus) (UniProt Q9R1A7); experiment: qHTS assay for small molecule activators of the rat pregnane X receptor (rPXR) signaling pathway (AID 651751; call rule not given here; note: 0% is about no effect); conditions: rPXR reporter cells, luciferase (One-Glo), 24 h
Sequence of Nuclear receptor subfamily 1 group I member 2 (Rattus norvegicus) (Q9R1A7 whole entry, looked up): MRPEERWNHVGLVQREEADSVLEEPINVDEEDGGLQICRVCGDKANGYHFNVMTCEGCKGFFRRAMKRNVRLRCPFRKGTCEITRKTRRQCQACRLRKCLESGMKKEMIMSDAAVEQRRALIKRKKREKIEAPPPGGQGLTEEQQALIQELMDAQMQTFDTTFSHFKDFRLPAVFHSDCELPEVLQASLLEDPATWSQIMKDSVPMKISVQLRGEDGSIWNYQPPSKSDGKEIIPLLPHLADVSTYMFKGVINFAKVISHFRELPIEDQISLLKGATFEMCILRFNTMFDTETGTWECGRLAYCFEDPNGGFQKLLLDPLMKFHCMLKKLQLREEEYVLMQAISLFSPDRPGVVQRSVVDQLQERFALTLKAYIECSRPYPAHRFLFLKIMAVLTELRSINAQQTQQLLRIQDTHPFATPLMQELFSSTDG

Sequence of Glucocorticoid receptor (Homo sapiens) (P04150 whole entry, looked up, the tested form may be a part): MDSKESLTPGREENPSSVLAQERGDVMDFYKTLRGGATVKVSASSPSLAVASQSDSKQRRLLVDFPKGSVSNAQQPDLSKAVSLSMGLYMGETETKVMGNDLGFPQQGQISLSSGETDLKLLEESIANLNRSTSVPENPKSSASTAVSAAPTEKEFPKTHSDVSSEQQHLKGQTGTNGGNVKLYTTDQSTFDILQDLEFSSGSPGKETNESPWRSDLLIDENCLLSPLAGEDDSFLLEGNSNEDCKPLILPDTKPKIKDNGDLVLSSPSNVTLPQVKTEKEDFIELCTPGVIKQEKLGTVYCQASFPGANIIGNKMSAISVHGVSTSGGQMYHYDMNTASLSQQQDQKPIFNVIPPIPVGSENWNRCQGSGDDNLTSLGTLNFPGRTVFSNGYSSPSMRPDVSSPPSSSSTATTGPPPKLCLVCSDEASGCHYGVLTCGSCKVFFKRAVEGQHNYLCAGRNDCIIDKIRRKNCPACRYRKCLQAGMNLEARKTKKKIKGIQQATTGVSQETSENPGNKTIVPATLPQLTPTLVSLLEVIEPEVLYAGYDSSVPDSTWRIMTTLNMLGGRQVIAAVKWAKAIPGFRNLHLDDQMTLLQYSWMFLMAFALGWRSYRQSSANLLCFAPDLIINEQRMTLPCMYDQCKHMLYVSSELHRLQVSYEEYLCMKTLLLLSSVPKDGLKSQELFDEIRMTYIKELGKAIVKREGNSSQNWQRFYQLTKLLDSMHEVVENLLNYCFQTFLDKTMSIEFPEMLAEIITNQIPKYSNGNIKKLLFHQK
Sequence of Pyruvate kinase PKM (Homo sapiens) (P14618 whole entry, looked up): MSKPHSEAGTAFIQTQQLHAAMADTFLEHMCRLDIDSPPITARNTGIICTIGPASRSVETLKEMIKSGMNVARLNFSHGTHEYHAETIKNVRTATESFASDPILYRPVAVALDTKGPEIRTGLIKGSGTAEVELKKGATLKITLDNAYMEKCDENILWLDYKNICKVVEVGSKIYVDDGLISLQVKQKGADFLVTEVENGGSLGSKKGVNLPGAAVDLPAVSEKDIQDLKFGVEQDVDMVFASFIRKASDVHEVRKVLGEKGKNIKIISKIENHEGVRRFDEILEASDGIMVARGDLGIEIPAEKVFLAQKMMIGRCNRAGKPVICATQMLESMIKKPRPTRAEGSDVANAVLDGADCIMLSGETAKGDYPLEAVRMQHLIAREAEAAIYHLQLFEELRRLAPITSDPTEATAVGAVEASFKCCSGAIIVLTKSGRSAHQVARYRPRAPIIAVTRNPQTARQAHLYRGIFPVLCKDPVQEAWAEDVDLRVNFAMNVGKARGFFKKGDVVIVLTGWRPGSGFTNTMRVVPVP
Sequence of Pyruvate kinase (Leishmania mexicana) (Q27686 2-499 E452W): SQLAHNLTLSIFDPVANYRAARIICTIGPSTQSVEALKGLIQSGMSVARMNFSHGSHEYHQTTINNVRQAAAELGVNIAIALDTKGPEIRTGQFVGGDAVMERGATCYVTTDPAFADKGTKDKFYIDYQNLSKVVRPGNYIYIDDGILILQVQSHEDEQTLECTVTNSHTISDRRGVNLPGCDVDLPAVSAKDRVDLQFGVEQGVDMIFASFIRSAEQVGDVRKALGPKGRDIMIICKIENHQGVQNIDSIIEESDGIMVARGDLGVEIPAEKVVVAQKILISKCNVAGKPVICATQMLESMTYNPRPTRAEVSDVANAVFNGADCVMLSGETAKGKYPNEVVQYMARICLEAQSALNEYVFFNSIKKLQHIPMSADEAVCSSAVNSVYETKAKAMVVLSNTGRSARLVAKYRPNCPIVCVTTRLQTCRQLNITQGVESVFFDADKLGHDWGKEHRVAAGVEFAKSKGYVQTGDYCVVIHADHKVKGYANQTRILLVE
Sequence of Alpha-galactosidase A (Homo sapiens) (P06280 whole entry, looked up): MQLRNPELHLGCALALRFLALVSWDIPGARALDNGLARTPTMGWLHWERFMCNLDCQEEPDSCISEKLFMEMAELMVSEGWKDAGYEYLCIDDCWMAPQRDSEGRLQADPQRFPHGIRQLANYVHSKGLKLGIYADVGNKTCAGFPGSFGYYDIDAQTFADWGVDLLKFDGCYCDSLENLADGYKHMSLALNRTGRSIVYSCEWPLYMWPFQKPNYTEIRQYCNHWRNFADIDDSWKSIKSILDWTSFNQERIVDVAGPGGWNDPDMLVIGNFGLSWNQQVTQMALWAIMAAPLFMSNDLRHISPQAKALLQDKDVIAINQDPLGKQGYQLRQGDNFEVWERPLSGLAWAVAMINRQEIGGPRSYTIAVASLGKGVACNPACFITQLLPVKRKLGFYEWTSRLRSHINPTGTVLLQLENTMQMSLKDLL
Sequence of 3',5'-cyclic-AMP phosphodiesterase 4B (Homo sapiens) (Q07343 whole entry, looked up): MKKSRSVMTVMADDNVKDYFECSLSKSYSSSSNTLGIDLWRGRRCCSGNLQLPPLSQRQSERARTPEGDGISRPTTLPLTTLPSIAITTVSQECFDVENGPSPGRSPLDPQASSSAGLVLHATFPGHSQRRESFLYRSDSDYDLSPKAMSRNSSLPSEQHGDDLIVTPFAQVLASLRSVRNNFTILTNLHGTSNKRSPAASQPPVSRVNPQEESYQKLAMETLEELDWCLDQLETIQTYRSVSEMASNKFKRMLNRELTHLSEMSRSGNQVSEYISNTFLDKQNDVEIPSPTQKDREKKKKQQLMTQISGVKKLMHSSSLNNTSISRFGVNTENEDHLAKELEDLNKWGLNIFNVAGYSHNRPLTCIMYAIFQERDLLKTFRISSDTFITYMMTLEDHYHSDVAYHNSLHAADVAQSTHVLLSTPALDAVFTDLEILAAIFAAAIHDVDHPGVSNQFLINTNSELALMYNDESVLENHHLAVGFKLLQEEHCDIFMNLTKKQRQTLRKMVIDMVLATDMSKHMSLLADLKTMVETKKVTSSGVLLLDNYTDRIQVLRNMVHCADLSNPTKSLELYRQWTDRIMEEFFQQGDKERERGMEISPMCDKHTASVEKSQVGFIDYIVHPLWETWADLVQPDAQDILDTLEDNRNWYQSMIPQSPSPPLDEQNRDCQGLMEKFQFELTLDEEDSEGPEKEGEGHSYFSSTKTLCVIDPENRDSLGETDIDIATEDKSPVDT
Sequence of Peroxisome proliferator-activated receptor gamma (Homo sapiens) (P37231 whole entry, looked up): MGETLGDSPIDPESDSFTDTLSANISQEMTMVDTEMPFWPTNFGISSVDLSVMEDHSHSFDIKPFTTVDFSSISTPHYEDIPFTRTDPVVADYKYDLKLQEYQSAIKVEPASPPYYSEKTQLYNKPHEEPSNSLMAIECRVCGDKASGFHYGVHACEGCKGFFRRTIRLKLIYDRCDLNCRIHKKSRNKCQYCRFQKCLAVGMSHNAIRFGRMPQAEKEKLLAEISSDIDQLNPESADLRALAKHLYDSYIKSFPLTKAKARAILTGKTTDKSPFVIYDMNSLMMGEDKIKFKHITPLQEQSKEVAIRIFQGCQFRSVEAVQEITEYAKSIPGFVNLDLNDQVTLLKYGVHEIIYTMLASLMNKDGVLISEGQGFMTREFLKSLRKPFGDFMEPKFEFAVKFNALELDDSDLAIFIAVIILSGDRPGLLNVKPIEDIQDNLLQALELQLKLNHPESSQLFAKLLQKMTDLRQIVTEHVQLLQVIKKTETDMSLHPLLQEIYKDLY
Sequence of Peroxisome proliferator-activated receptor alpha (Homo sapiens) (Q07869 whole entry, looked up): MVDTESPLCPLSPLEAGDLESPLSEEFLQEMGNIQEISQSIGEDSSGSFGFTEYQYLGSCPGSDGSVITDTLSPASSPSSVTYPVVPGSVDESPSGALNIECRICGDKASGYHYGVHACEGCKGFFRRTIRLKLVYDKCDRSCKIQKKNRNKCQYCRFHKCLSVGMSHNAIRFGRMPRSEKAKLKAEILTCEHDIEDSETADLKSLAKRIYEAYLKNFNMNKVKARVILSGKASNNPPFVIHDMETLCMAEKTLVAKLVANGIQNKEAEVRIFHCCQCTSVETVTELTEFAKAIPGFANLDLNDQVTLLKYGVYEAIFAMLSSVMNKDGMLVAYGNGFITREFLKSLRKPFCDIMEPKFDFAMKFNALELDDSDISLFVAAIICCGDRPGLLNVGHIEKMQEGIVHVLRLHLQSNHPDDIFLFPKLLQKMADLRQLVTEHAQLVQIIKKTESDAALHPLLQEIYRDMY

Cc1cc(C)c(S(=O)(=O)O)c(C)n1
inactive: activity change, negative = inhibition [1] 6.1% | activity change, negative = inhibition [2] -2.21% | activity, negative = inhibition [3] 6.56% | Potency [4] > 20.6 µM | activation [5] 11.7%

COc1cc(C)cc2c(-c3c(O)cc(O)c4c3C[C@H](C)N[C@@H]4C)cc(-c3cc(-c4c(O)cc(O)c5c4C[C@H](C)N[C@@H]5C)c4cc(C)cc(OC)c4c3O)c(O)c12
inactive: activity change, negative = inhibition [1] 6.28% [at 7.69 µM] | activity change, negative = inhibition [2] 9.14% [at 7.69 µM] | activity, negative = inhibition [3] 5.82% [at 7.69 µM] | Potency [4] > 46 µM | activity change, negative = inhibition [6] -9.73% [at 11.4 µM] | Potency [7]

CC(=O)O[C@@H]1C[C@]2(C)[C@H](C[C@@H](O)[C@H]3[C@@]4(C)CC[C@@H](O)[C@@H](C)[C@@H]4CC[C@@]32C)/C1=C(\CCC=C(C)C)C(=O)O
inactive: activity change, negative = inhibition [1] -14.6% [at 38 µM] | activity change, negative = inhibition [2] -0.766% [at 38 µM] | activity, negative = inhibition [3] 11.2% [at 38 µM] | Potency [4] > 46 µM | Potency [8] > 46 µM | Potency [6] | Potency [7] | Potency [9] | Potency [10] | outcome [11] | outcome [12]

O=c1oc2cc(O)ccc2c2oc3cc(O)ccc3c12
inactive: activity change, negative = inhibition [1] 5.61% | activity change, negative = inhibition [2] 3.33% | activity, negative = inhibition [3] -5.07% | Potency [4] > 20.6 µM | activation [13] -5.79% | Potency [14] | Potency [15] | max response [17] -1.88% | max response [18] -9.05% | max response [19] 3.73%
active: Potency [16] 54.5 µM

CC(=O)[C@@]1(O)CC[C@@H]2[C@@H]3CCC4=CC(=O)CC[C@@]4(C)[C@H]3CC[C@]21C
inactive: activity change, negative = inhibition [1] 4.89% [at 38 µM] | activity change, negative = inhibition [2] -13.4% [at 38 µM] | activity, negative = inhibition [3] -11.8% [at 38 µM] | Potency [6] | Potency [7] | Potency [9] | Potency [10] | outcome [11] | outcome [12]
active: Potency [4] 0.162 µM

CC(C)(C(=O)O)c1ccc([C@@H](O)CCCN2CCC(C(O)(c3ccccc3)c3ccccc3)CC2)cc1
inactive: activity change, negative = inhibition [1] 8.57% [at 38 µM] | activity change, negative = inhibition [2] 8.69% [at 38 µM] | activity, negative = inhibition [3] 11.8% [at 38 µM] | Potency [4] > 46 µM | Potency [8] > 46 µM | Potency [6] | Potency [9] | Potency [10] | outcome [11] | outcome [12]
